Assay results from PubChem BioAssay (Tox21).
“And” between values parts separate entries of the source, which are not always exact repeats. Equal values may be shown once. Inconclusive results are not listed. A call without a number means that no potency is given here. Unmarked numbers belong to inactive results. The source made the active and inactive calls. Calls come from the whole dose curve; as a rule, active = well fitted curve in the direction sought with a large enough effect in the repeat runs; inconclusive = weak or mixed curves; inactive = no such curve, though single readings can be large; an effect the other way counts as inactive or inconclusive.

Assays:
[1] = target: Cytochrome P450 1A2 (Homo sapiens) (UniProt P05177); test: Cytochrome P450 Family 1 Subfamily A Member 2 (CYP1A2) small molecule antagonists: luciferase reporter qHTS assay (AID 1671199); for activity change, negative = inhibition: series mostly up to about 120 µM
Outline: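 Luminescence from luciferin formed by CYP1A2 from a proluciferin substrate, read 20 min after detection reagent. Compound was pre-incubated 10 min with enzyme-substrate, and reaction started with NADPH regeneration solution for 1 h at room temperature; furafylline control.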

[2] = target: Voltage-gated inwardly rectifying potassium channel KCNH2 (Homo sapiens) (UniProt Q12809); test: Human Ether-a-go-go-Related Gene (hERG) channel small molecule antagonists: fluorescence cell-based qHTS assay (AID 1671200);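 for activity change, negative = inhibition: hERG-expressing U2OS cells given a thallium stimulus after FluxOR II dye loading; series mostly up to about 77 µM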
Outline: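 Read-out: thallium influx as a surrogate for potassium, tracked as fluorescence (480 nm ex/540 nm em) every second for 2 min after Stimulus Buffer addition in dye-loaded hERG-U2OS cells.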

[3] = target: Cytochrome P450 3A4 (Homo sapiens) (UniProt P08684); test: Cytochrome P450 Family 3 Subfamily A Member 4 (CYP3A4) small molecule antagonists: luciferase reporter qHTS assay (AID 1671201); for activity change, negative = inhibition: series mostly up to about 120 µM
Outline: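 Luminescent readout (RLU) proportional to CYP3A4 activity, from luciferin generated off a proluciferin substrate. Enzyme–substrate mix plus compound 10 min at room temp, NADPH regeneration 1 h, detection reagent 20 min.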
Note: nearly all actives have a fitted effect of over 50% in size.
Potency is the fitted concentration of half-maximal effect.

Voltage-gated inwardly rectifying potassium channel KCNH2 (Homo sapiens), sequence (Q12809 whole entry, looked up): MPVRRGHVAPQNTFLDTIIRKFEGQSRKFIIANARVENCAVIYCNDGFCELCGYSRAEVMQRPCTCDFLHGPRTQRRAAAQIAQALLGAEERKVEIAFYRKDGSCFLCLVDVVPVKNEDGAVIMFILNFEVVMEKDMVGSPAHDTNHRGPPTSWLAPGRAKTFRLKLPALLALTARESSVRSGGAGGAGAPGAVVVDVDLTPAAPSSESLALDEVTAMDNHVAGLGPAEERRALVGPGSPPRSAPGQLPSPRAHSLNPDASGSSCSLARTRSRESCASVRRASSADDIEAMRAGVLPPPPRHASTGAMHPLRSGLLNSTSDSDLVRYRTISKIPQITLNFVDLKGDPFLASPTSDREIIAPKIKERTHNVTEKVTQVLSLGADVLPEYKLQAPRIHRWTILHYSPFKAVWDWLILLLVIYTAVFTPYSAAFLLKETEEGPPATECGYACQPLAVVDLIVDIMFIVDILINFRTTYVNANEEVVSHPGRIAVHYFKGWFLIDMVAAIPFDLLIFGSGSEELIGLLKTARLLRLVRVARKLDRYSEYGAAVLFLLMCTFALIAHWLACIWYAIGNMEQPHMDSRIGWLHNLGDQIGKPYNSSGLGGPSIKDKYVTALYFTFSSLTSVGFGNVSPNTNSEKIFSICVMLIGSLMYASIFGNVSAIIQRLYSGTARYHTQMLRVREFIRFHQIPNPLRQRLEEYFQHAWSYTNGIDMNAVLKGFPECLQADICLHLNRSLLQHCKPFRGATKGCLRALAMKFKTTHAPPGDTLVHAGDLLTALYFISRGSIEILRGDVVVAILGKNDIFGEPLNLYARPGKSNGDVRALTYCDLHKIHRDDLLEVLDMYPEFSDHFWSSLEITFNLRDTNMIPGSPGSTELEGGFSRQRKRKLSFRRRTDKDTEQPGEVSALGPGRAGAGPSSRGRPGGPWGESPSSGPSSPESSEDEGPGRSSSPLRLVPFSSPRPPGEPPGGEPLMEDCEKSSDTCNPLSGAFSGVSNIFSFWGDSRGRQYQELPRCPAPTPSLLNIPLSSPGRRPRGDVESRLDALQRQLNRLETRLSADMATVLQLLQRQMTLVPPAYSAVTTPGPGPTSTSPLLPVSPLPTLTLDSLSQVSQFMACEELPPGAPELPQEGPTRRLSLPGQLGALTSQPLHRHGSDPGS
Cytochrome P450 1A2 (Homo sapiens), sequence (P05177 whole entry, looked up): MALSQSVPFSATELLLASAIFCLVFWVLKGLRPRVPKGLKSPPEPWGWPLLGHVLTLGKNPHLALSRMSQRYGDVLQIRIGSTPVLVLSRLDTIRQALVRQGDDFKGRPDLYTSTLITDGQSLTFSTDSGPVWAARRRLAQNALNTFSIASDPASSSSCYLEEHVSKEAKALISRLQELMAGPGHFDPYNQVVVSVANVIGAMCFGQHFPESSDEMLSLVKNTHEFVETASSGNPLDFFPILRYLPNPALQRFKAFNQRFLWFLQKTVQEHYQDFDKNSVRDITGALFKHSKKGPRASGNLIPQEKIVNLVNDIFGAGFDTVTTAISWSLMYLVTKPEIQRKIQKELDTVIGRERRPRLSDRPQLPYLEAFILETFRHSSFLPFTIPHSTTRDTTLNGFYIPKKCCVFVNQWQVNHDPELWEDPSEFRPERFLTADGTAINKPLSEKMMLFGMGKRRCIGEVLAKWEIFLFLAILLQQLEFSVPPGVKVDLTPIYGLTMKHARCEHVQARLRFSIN
Cytochrome P450 3A4 (Homo sapiens), sequence (P08684 whole entry, looked up): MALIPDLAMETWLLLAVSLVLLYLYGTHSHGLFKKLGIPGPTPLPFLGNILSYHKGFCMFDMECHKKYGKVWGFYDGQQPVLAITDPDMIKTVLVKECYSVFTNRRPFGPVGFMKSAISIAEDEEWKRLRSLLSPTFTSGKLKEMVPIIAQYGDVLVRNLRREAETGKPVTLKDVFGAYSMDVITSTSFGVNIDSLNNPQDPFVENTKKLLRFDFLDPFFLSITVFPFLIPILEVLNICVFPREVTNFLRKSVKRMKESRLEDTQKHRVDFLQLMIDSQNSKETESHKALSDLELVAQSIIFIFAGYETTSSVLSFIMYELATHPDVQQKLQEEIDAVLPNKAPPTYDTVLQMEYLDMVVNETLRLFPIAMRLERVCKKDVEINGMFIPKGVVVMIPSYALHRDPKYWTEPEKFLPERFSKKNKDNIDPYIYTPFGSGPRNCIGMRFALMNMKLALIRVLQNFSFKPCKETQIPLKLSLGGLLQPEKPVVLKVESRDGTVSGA

Question: What does the source list for `CCC1(c2cnc[nH]2)Cc2ccccc2C1`?
Answer: Potency [1]: 8.12 µM (active); Potency [2]: inactive

Question: Which results are given for `CC(C)=CCCC(C)O` (configuration not stated)?
Answer: Potency [1]: inactive; Potency [2]: inactive

Question: What does the source list for `Oc1ccc(-c2ccc(O)cc2)cc1`?
Answer: Potency [1]: 28.4 µM (active); Potency [2]: inactive

Question: With `CN(C)CCN1CCOCC1` as the compound, how does the Potency [1] read?
Answer: inactive

Question: What about the Potency [2] of the same compound?
Answer: inactive

Question: Which Potency [1] does the source give for `S=P(N1CC1)(N1CC1)N1CC1` here?
Answer: 57.7 µM (active)

Question: And the Potency [2]?
Answer: inactive

Question: For `CCCCCCCCCCCCCC[n+]1ccccc1`, which Potency [1] is on record?
Answer: 71 µM (active)

Question: And the Potency [2]?
Answer: 5.49 µM (active)

Question: Which results are given for `O=Nc1ccc(NO)cc1`?
Answer: Potency [1]: inactive; Potency [2]: inactive

Question: Which results are given for `Cc1cnccn1`?
Answer: Potency [1]: inactive; Potency [2]: inactive

Question: With `C/C=C/C(=O)Oc1c(CCCCCC(C)C)cc([N+](=O)[O-])cc1[N+](=O)[O-]` as the compound, how does the Potency [1] read?
Answer: 25.2 µM (active)

Question: What about the Potency [2] of the same compound?
Answer: 21.9 µM (active)

Question: With `CCN(CC)CCOc1ccc(C(O)(Cc2ccc(Cl)cc2)c2ccc(C)cc2)cc1` (configuration not stated) as the compound, how does the Potency [1] read?
Answer: inactive

Question: And the Potency [2]?
Answer: 1.34 µM (active)

Question: Which results are given for `Oc1cc2ccccc2cc1O`?
Answer: Potency [1]: 31.7 µM (active); Potency [2]: inactive

Question: Which Potency [1] does the source give for `C=CC(=C)CCC=C(C)C` here?
Answer: inactive

Question: And the Potency [2]?
Answer: inactive

Question: Which Potency [1] does the source give for `CCCCCCCCCC(=O)N(C)C` here?
Answer: 36.1 µM (active)

Question: What about the Potency [2] of the same compound?
Answer: inactive

Question: Which Potency [1] does the source give for `CCCCNc1c(C(=O)OCC)c(C)nc2c1cnn2CC` here?
Answer: 2.75 µM (active)

Question: And the Potency [2]?
Answer: inactive

Question: Which results are given for `COc1cccc(CCc2ccccc2OCC(CN(C)C)OC(=O)CCC(=O)O)c1` (configuration not stated)?
Answer: Potency [1]: 30.9 µM (active); Potency [2]: inactive

Question: For `Cc1cncc(C)c1`, which Potency [1] is on record?
Answer: inactive

Question: What about the Potency [2] of the same compound?
Answer: inactive

Question: For `O=C=NCc1cccc(CN=C=O)c1`, which activity change, negative = inhibition [1] is on record?
Answer: -18.9% [at 23.6 µM]

Question: And the activity change, negative = inhibition [2]?
Answer: 0.993% [at 15.8 µM]

Question: How did the Potency [1] turn out when `CC(NCCC(c1ccccc1)c1ccccc1)c1ccccc1` (configuration not stated) was run?
Answer: inactive

Question: And the Potency [2]?
Answer: 1.69 µM (active)

Question: For `CCCCCCOc1ccc(O)cc1`, which Potency [1] is on record?
Answer: 39.9 µM (active)

Question: What about the Potency [2] of the same compound?
Answer: inactive

Question: What does the source list for `O=C1C=CC(=O)N1c1ccccc1`?
Answer: Potency [1]: 20 µM (active); Potency [2]: 49 µM (active)

Question: What does the source list for `O=C1NC2CCCCN2C12CCN(CCCN1c3ccccc3CCc3ccc(Cl)cc31)CC2` (configuration not stated)?
Answer: Potency [1]: inactive; Potency [2]: 0.756 µM (active)

Question: What does the source list for `CC(CN(C)C)CN1c2ccccc2CCc2ccccc21` (configuration not stated)?
Answer: Potency [1]: inactive; Potency [2]: 15.1 µM (active)

Question: Which Potency [1] does the source give for `Cc1nc(Nc2ncc(C(=O)Nc3c(C)cccc3Cl)s2)cc(N2CCN(CCO)CC2)n1` here?
Answer: inactive

Question: And the Potency [2]?
Answer: inactive

Question: With `CCC(C)c1cc([N+](=O)[O-])cc([N+](=O)[O-])c1OC(=O)OC(C)C` (configuration not stated) as the compound, how does the Potency [1] read?
Answer: 2.52 µM (active)

Question: And the Potency [2]?
Answer: inactive

Question: `Cn1cccc1` was tested. Which Potency [1] did it give?
Answer: inactive

Question: What about the Potency [2] of the same compound?
Answer: inactive

Question: What about the Potency [3] of the same compound?
Answer: inactive

Question: How did the Potency [1] turn out when `CO[Si](CCC1CCC2OC2C1)(OC)OC` (configuration not stated) was run?
Answer: inactive

Question: What about the Potency [2] of the same compound?
Answer: inactive

Question: What about the Potency [3] of the same compound?
Answer: inactive

Question: `Cc1c(C(=O)O)cccc1[N+](=O)[O-]` was tested. Which Potency [1] did it give?
Answer: inactive

Question: And the Potency [2]?
Answer: inactive

Question: And the Potency [3]?
Answer: inactive

Question: How did the Potency [1] turn out when `CCCCCCCC(=O)OCC` was run?
Answer: inactive

Question: What about the Potency [2] of the same compound?
Answer: inactive

Question: What about the Potency [3] of the same compound?
Answer: inactive

Question: For `CC(=O)C=O`, which Potency [1] is on record?
Answer: inactive

Question: And the Potency [2]?
Answer: inactive

Question: And the Potency [3]?
Answer: inactive

Question: With `Clc1cc(Cl)c(-c2c(Cl)c(Cl)cc(Cl)c2Cl)cc1Cl` as the compound, how does the Potency [1] read?
Answer: inactive

Question: What about the Potency [2] of the same compound?
Answer: inactive

Question: What about the Potency [3] of the same compound?
Answer: inactive

Question: With `COc1cc(C=C2CCC/C(=C\c3ccc(O)c(OC)c3)C2=O)ccc1O` as the compound, how does the Potency [1] read?
Answer: inactive

Question: And the Potency [2]?
Answer: inactive

Question: Which Potency [1] does the source give for `O=C(O)CCn1c2c(c3ccccc31)C[C@H](NS(=O)(=O)c1ccc(F)cc1)CC2` here?
Answer: inactive

Question: What about the Potency [2] of the same compound?
Answer: inactive

Question: Which Potency [1] does the source give for `O=C1NCN(c2ccccc2)C12CCN(CCCC(c1ccc(F)cc1)c1ccc(F)cc1)CC2` here?
Answer: inactive

Question: What about the Potency [2] of the same compound?
Answer: 0.19 µM (active)

Question: And the Potency [3]?
Answer: inactive

Question: With `CCCCCCC(C)OC(=O)COc1nc(F)c(Cl)c(N)c1Cl` (configuration not stated) as the compound, how does the Potency [1] read?
Answer: 5.64 µM (active)

Question: What about the Potency [2] of the same compound?
Answer: 38.9 µM (active)

Question: For `C/C=C/C(=O)C1=C(C)CCCC1(C)C`, which Potency [1] is on record?
Answer: inactive

Question: What about the Potency [2] of the same compound?
Answer: inactive

Question: How did the Potency [1] turn out when `Cc1cc(C)c(C=O)c(C)c1` was run?
Answer: inactive

Question: What about the Potency [2] of the same compound?
Answer: inactive

Question: And the Potency [3]?
Answer: inactive

Question: Which results are given for `CC(C)=CC1CC(C)CCO1` (configuration not stated)?
Answer: Potency [1]: inactive; Potency [2]: inactive; Potency [3]: inactive

Question: `CCN(CC)c1ccc(N)cc1` was tested. Which Potency [1] did it give?
Answer: 41 µM (active)

Question: What about the Potency [2] of the same compound?
Answer: 25.2 µM (active)

Question: And the Potency [3]?
Answer: 11.6 µM (active)

Question: Which Potency [1] does the source give for `O=c1cccc[nH]1` here?
Answer: inactive

Question: And the Potency [2]?
Answer: inactive

Question: What about the Potency [3] of the same compound?
Answer: inactive

Question: Which Potency [1] does the source give for `CCc1ccc(C)nc1` here?
Answer: inactive

Question: And the Potency [2]?
Answer: inactive

Question: `NC(=O)c1ccccc1N` was tested. Which Potency [1] did it give?
Answer: 31.9 µM (active)

Question: What about the Potency [2] of the same compound?
Answer: inactive

Question: What about the Potency [3] of the same compound?
Answer: inactive

Question: For `CCCCCCCCCCCCOC(=O)c1cc(O)c(O)c(O)c1`, which Potency [1] is on record?
Answer: inactive

Question: And the Potency [2]?
Answer: inactive

Question: What does the source list for `CCC(=O)CC(C)CC` (configuration not stated)?
Answer: activity change, negative = inhibition [1]: -14.4% [at 0.435 µM]; activity change, negative = inhibition [2]: 2.31% [at 0.29 µM]; activity change, negative = inhibition [3]: -0.0732% [at 0.435 µM]

Question: With `O=S(=O)(O)CCCN1CCOCC1` as the compound, how does the Potency [1] read?
Answer: inactive

Question: And the Potency [2]?
Answer: inactive

Question: And the Potency [3]?
Answer: inactive

Question: With `O=C(O)c1cccc(Cl)n1` as the compound, how does the Potency [1] read?
Answer: inactive

Question: What about the Potency [2] of the same compound?
Answer: inactive

Question: And the Potency [3]?
Answer: inactive

Question: What does the source list for `O=C(O)CC(=O)O`?
Answer: Potency [1]: 63.4 µM (active); Potency [2]: inactive; Potency [3]: inactive

Question: For `c1ccc(Nc2cccc3ccccc23)cc1`, which Potency [1] is on record?
Answer: 6.41 µM (active) and 17.8 µM (active)

Question: And the Potency [2]?
Answer: 35.1 µM (active) and 17.4 µM (active)

Question: And the Potency [3]?
Answer: 36.1 µM (active) and 79.6 µM (active)

Question: What does the source list for `NC(=O)C(=O)N/N=C/c1ccc([N+](=O)[O-])o1`?
Answer: Potency [1]: inactive; Potency [2]: inactive; Potency [3]: inactive

Question: With `CCCC(O)C(O)CO` (configuration not stated) as the compound, how does the Potency [1] read?
Answer: inactive

Question: And the Potency [2]?
Answer: inactive

Question: What about the Potency [3] of the same compound?
Answer: inactive

Question: Which results are given for `OCCC(O)CO` (configuration not stated)?
Answer: Potency [1]: inactive; Potency [2]: inactive; Potency [3]: inactive

Question: Which results are given for `C=CC(=O)OCCN(CC)CC`?
Answer: Potency [1]: inactive; Potency [2]: inactive; Potency [3]: inactive

Question: Which results are given for `O=C1Nc2ccc(Cl)cc2[C@@](C#CC2CC2)(C(F)(F)F)O1`?
Answer: Potency [1]: 17.4 µM (active); Potency [2]: inactive; Potency [3]: inactive

Question: `C=C/C=C/C=C/CCCCC` was tested. Which activity change, negative = inhibition [1] did it give?
Answer: -9.41% [at 23.6 µM]

Question: What about the activity change, negative = inhibition [2] of the same compound?
Answer: -12.1% [at 15.8 µM]

Question: And the Potency [3]?
Answer: 16.9 µM (active)

Question: Which Potency [1] does the source give for `CN(C)c1ccc(N=NS(=O)(=O)O)cc1` here?
Answer: 9.45 µM (active)

Question: What about the Potency [2] of the same compound?
Answer: inactive

Question: What does the source list for `Cc1ccc(O)cn1`?
Answer: Potency [1]: inactive; Potency [2]: inactive; Potency [3]: inactive

Question: How did the Potency [1] turn out when `CC(C)(C)c1n[nH]c(=O)n(N)c1=O` was run?
Answer: inactive

Question: And the Potency [2]?
Answer: inactive

Question: And the Potency [3]?
Answer: inactive
